Laboratory results published in the supplement of paper PMC11417369.
In all, about 25,000 sequences were measured (“ln(normalized median fluorescence intensity)”: median about 6.7, highest 2% from about 10 on). The entries come from a sample that favours the highest values as a whole.

Tested on: PfHDP1 homeodomain (GST-tagged)
Assay: gcPBM binding intensity (ln(normalized median fluorescence intensity)); higher = stronger DNA binding
Method in brief: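 GST-fused DNA-binding domains of P. falciparum, expressed in E. coli, were applied at about 25 μg on average for 1 h to an Agilent 4 × 180k array of primer-extended double-stranded 36-bp intergenic genomic probes and negative controls. Binding intensity is the highest Masliner-normalised natural-log median intensity across replicate spots of either probe orientation, measured with Alexa488 anti-GST antibody and a 488 nm scan.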

Row | Sequence | gcPBM binding intensity (ln)
1 | TTTTTTAAATTTAAAGTGCATTATTATATATTTGTA | 8.5
2 | AAAAGGAAGATATATACACACATACAAATATTTATA [CACACA_site7093] | 6.71
3 | CCATAAAAAGGATACACACACACACCGACATATATA [CACACA_site4653] | 6.89
4 | ATATAAATATAGTGTGCACACACATAATATATATAT [CACACA_site8713] | 10.7
5 | TTTGAAAAGTTGAAATGTACACATTTACACATATTT [XGTACX_site1641] | 6.24
6 | CGTATGTGCGGACATGCATGCAATATACAAGAAAAA [TGCATGCA_site145] | 7.01
7 | TATATTATATATATATGTACATATGGCAAAACATTA [XGTACX_site7958] | 7.12
8 | AAAAAAAATTATATATGTACTTATTAATCCTTTTAT [XGTACX_site1387] | 6.11
9 | GCAAGGTCCACACTGGTGCATTAAAAATAAAATATA [GTGCAC_site9956] | 10.4
10 | TATTTGAAAGCCAATTGTACTTTAGTTTTTGAAACA [XGTACX_site5542] | 5.98
11 | TCATATAATATTTATATGCACACTTTTCTATATATA [CACACA_site4075] | 8.75
12 | ATTTTTTTTTGTGTATATAAATAAATAAATATATAT [GTGCAC_negctrl_site603] | 6.47
13 | CAAAATGATATGACAACACACAACCTATAGTAAGAC [CACACA_site1287] | 6.91
14 | TTCTTTTCAGAAGGAAAGAATTATAACATATCATAA [XGTACX_negctrl_site548] | 6.13
15 | ATATATATATATGTACACATATATGTGTTTGTTTTT [GTGCAC_negctrl_site5] | 8.99
16 | ATCCTTAATATGAACACACAAATATATTGCACATAT [CACACA_site6230] | 10.9
17 | ATAAATATTGCGTGCACACACATAATATTTATATAT [CACACA_site7136] | 10.3
18 | TATAAAAATGTGTATGTACACACTTTATTTTTAATA [CACACA_site2532] | 6.38
19 | ATATATATATATATTACACACATGTGCAATTAAAAT [CACACA_site1778] | 10.7
20 | ATAATATTCGAGTGTGCACACAAACATACATATATA [CACACA_site3396] | 11.1
21 | TATTCTTACACGTTTGCACACTAAAATATATATATA [CACACA_site435] | 9.97
22 | AATGAGGATATATACACACATACATTAAAAAAATAT [CACACA_site1849] | 6.67
23 | TTTATTTTTGAAGTTGCACACACAAAAATAAAAAGT [CACACA_site8030] | 8.92

Row | Sequence | gcPBM binding intensity (ln)
24 | ATACATATATAATTATGTACGTATATTTTATATAAC [XGTACX_site4292] | 6.14
25 | TTTTCAATATATATTTGTACTTTATTTTATGATATT [GTGCAC_negctrl_site732] | 6.71
26 | TAAATAGATGTTTTATGTACGTATAAATAAAAAAAA [XGTACX_site3412] | 6.29
27 | TTTTTTTTTTTTTTTGCACACTATATTTAATATAAG [CACACA_site2444] | 9.31
28 | TCATTAATCAGGTATGCATGCATAACTATTAAAAAT [TGCATGCA_site90] | 6.46
29 | TCGTAGTTACTATGGCAAGAAAATAAACGGTCTTGT [GTGCAC_negctrl_site684] | 6.6
30 | GTATGTTTGTTATGCACACAAATGCATCTTATTTCC [CACACA_site2690] | 10.8
31 | TGGAGGTCAGTTCACAGTACCCAGGAAATCTACGGA [XGTACX_site1995] | 5.93
32 | TACAATTTAAAACACACACACAATAATACATATATA [CACACA_site1251] | 6.89
33 | CCTTGTCTTTTTTTTTTTTTTTTTTCTTCTTATTTT [GTGCAC_negctrl_site523] | 6.24
34 | AGTAATAGTTTGTGCACACTCAAGTATATCATATAT [CACACA_site4034] | 11.2
35 | ATTATATATAAGAAGAGTACTGAATATGTGCAATAT [XGTACX_site4471] | 11.2
36 | ATATATATTTTTTAAACACACACATAAATATTTGTG [CACACA_site8936] | 6.94
37 | AAATTATGAACATATTGTACATATATATATATATAT [XGTACX_site8269] | 9.41
38 | AAAAAAAAATCAAAATGTACTTATTTTTATAATAAT [XGTACX_site4712] | 6.31
39 | ATCATTTGCATACGCACACACACATAAAAAGAAAAA [CACACA_site355] | 8.44
40 | TAAATACATAAAAATTGTACACATTGTTTTCTCTTT [XGTACX_site6435] | 6.49
41 | TACACATAATATAATGCATGTGTGATGTATGTTTAA [TGCATGCA_site697] | 6.56
42 | TTTTATTTTTTATTTGCACACAATATGTAAAAAAAT [CACACA_site2927] | 10.6
43 | TTCTAAAATTATATAGTGCAATTATATTAATTTTTC | 8.98
44 | TATGTACACCCATATACACACCTCTATAATATATAT [CACACA_site4563] | 7.13
45 | TGTATATGGTTTGTGCAAAAATTTATTAATGTGTAA [TGCATGCA_negctrl_site374] | 10.1
46 | GGAATATATATACATACACACATATATATATATATA [CACACA_site1666] | 9.32

Row | Sequence | gcPBM binding intensity (ln)
47 | GTATCAATAAAAAACAGTACATATATAATATATTTA [XGTACX_site1083] | 6.24
48 | AATTTAATATAATGCACACATAAAAAAAAAAAAAAA [CACACA_site123] | 10.5
49 | ATGTTTTTTATTCTTCGTACGTATGAACGATAGTGT [XGTACX_site4225] | 6.71
50 | GACAATTATATGTAGGTGCATATACAAATTTTTTAA | 9.14
51 | TTTTTTTATATAGACACAAAAGAAAATTACATATAC [CACACA_negctrl_site235] | 6.49
52 | TATATAATATATAAATGTACTTTTGTCTTATATGAA [XGTACX_site7211] | 6.32
53 | ATTAAAAATTCAATTGCACACGCACATATTTTAATA [CACACA_site8618] | 9.92
54 | TTAATATATTATCTGGTGCATAAACACGTTATACCT | 10.6
55 | ATATATATATATAATGCACACATTATGAATTATGTA [CACACA_site3384] | 10.8
56 | ATATATTTATATATTGCACACAAAAAAAAAAAAAAA [CACACA_site8468] | 10.5
57 | TTTTATGTTCTTAATGCACACTTATAAGTATCTTAT [CACACA_site4895] | 10.6
58 | ATATATATATATATTACACACTTTTTCTTTTTTTTT [CACACA_site2780] | 9.01
59 | TAAAATATATTTTTCTGTACACAAAAATATATTAAA [XGTACX_site2813] | 6.24
60 | CTATTTCAATTTAGTGCACACATTTTAATTTATAAG [CACACA_site2040] | 10.9
61 | TTATATTATATATATGTGCACATTTTTAAACTTGGA | 10.7
62 | ATATGGATTATACATACATGCATACATACATACATA [TGCATGCA_site475] | 6.58
63 | TTCGTTCTTTTATGCACACTCAACATATAAATTAAA [CACACA_site1209] | 10.1
64 | AGTGCATAATATTTATGTACGTATCACATATATTTT [XGTACX_site5166] | 10.7
65 | TTTCGTAATATGCGTGTGCACAATGAGTCCATATCT | 10.9
66 | GTATAATTATGTGCACGTACATATTTTATTATATAT [XGTACX_site8586] | 10.9
67 | TTTAATTATTAGTGTGCACACAACTATGAGTTTTTA [CACACA_site8997] | 10.8
68 | GTTTATGTATTATTATGTACGTATCATAATATATAT [XGTACX_site2385] | 6.87
69 | AAAAAAAAAAAACACACACACACACCCATATATAAA [CACACA_site1170] | 6.79
